We go through 39 molecules from PubChem BioAssay (NCI).

About 83,000 compounds went through this panel and 20% of them were active in at least one assay; those are over-represented in the sample as a whole.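 The test compound was applied at a single concentration to cells in 96-well plates for 48 hours, and percent growth was recorded.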 Calls of active or inactive are those of the source. Rule for the calls: active = growth percent below 10; inactive = the rest.

The first experiment deals with SF-268 CNS. Nature of the experiment: NCI-60 one-dose screen, 48 h (100 = growth as untreated, 0 = no growth, -100 = all killed). As to conditions: 10 µM unless noted.
Turning to `CN1CCN(CCCOc2cccc3nc(Nc4ccc(Cl)c(C(F)(F)F)c4)ccc23)CC1`, the growth was 28.3% (inactive).
In the case of `C#Cc1cccc(Nc2ncnc3cc(OC)c(OCCCCCCC(=O)NO)cc23)c1`, the growth was -3.98% (active).
On the same count and under the same terms, for `Cc1ccc(-n2nc(C(C)(C)C)cc2NC(=O)NCc2cc(F)ccc2Oc2ccc3c(cnn3CCO)c2)cc1` the value was 34.8% (inactive); for `Cn1ccnc1C(=O)/C=C/c1ccc(CC(=O)Nc2ccc(Br)cc2)cc1`, 16.2% (inactive); for `Cc1[nH]n(C(N)=S)c(=O)c1N=Nc1ccc(S(=O)(=O)Nc2ccncn2)cc1`, 85% (inactive).
Same read-out and setting: for `Cc1[nH]c(/C=C2\C(=O)Nc3ccc(F)cc32)c(C)c1C(=O)NC[C@H](O)CN1CCOCC1` the value was 40.9% (inactive); for `Cn1ncc(Cl)c1-c1cc(C(=O)N[C@H](CN)Cc2cccc(F)c2)sc1Cl`, 27% (inactive); for `Cn1cc(-c2ncnc3ccc(-c4cnc(Cl)c(NS(C)(=O)=O)c4)cc23)c2ccccc21`, 27.5% (inactive).
On to `O=[N+]([O-])c1cc(Br)cc2c1[nH]c1ccc(Br)cc12`, for which the growth was 73.4% (inactive).
With `COc1ccc2c(OCc3nnc4ccc(-c5ccccc5)nn34)ccnc2c1`, the growth was 109% [2.5 µM] (inactive).
Same read-out and setting: for `CC(=O)O[C@]1(C)C[C@H](O)[C@]2(O)C=CO[C@H](O[C@@H]3O[C@H](CO)[C@@H](O)[C@H](O)[C@H]3O)[C@@H]21` the value was 94.3% (inactive); for `COc1cc2cc(NCc3ccc(F)cc3)nc(C)c2cc1OC`, 50.7% (inactive); for `O=C(Nc1nc2cccc(-c3ccc(CN4CCS(=O)(=O)CC4)cc3)n2n1)C1CC1`, 70.7% (inactive).
In the case of `N#Cc1c(-c2ccc(Cl)cc2)csc1NC(=O)Nc1cccc(C(F)(F)F)c1`, the growth is 27.9% (inactive).
On the same count and under the same terms, for `O=C(c1ccc(/C=C/c2n[nH]c3ccccc23)cc1)N1CCNCC1` the value was 39.2% (inactive).
Same read-out and setting: the result for `Cc1cnc(Nc2ccc(OCCN3CCCC3)cc2)nc1Nc1cccc(S(=O)(=O)NC(C)(C)C)c1` reads -10.9% (active); that for `CO[C@H]1C[C@@H]2CC[C@@H](C)[C@@](O)(O2)C(=O)C(=O)N2CCCC[C@H]2C(=O)O[C@H]([C@H](C)C[C@@H]2CC[C@@H](OCCO)[C@H](OC)C2)CC(=O)[C@H](C)/C=C(\C)[C@@H](O)[C@H](OC)C(=O)[C@H](C)C[C@H](C)\C=C/C=C/C=C/1C`, 51.6% (inactive).
Still for that read-out and setting: the result for `COc1cc(F)c(F)c(Nc2ccc(I)cc2F)c1NS(=O)(=O)C1(C[C@H](O)CO)CC1` reads 52.9% (inactive); that for `Nc1ccc(S(=O)(=O)O)c2cc(S(=O)(=O)O)cc(O)c12`, 111% (inactive); that for `COc1cc2ncnc(Nc3ccc(F)c(Cl)c3)c2cc1NC(=O)/C=C/CN1CCCCC1`, -74.5% (active).
Regarding `COc1ccc(C(=O)N2c3ccccc3Sc3ccccc32)c(F)c1`, the growth was 53.1% (inactive).
Same read-out and setting: for `O=S1(=O)OC(c2ccc(O)c(Cl)c2)(c2ccc(O)c(Cl)c2)c2ccccc21` the value was 96.9% (inactive).
The same measure, in the same setting: for `C[C@H](NC(=O)c1c(N)nn2cccnc12)c1cc2cccc(C#Cc3cnn(C)c3)c2c(=O)n1-c1ccccc1` the value was 25.3% (inactive); for `Cc1cc(O)cc(-c2c(-c3ccnc(-c4cccnc4)c3)cnn2C)c1`, 72.8% (inactive).
On the same count and under the same terms, the result for `CN1CCN(CCOc2cc(OC3CCOCC3)c3c(Nc4c(Cl)ccc5c4OCO5)ncnc3c2)CC1` reads 61.4% (inactive).

For the next experiment, the system named is SF-295 CNS. The description is as above. The note with it: 10 µM unless noted.
Take `CC(C)(C)c1ccc(Cn2cc(CSc3nc4ccccc4s3)nn2)cc1`: the growth was 91% (inactive).
On the same count and under the same terms, the result for `CCN1CCN(Cc2ccc(Cc3ncc(F)c(-c4cc(F)c5nc(C)n(C(C)C)c5c4)n3)nc2)CC1` reads 64.9% (inactive); that for `CC(=O)NCC(=O)N1[C@@H]2CC[C@H]1c1ccc(Nc3ncc(C(F)(F)F)c(NC4CCC4)n3)cc12`, 60% [2.5 µM] (inactive); that for `O=C(NOCCO)c1cc(CN2OCCCC2=O)c(F)c(F)c1Nc1ccc(I)cc1F`, 71.6% (inactive).
In the case of `CC(C)CC(=O)Nc1n[nH]c2c1CN(C(=O)C1CCN(C)CC1)C2(C)C`, the growth is 41.6% (inactive).
Take `Cc1ccc(N)cc1CN1C(=O)c2ccccc2C1=O`: the growth was 118% (inactive).
On the same count and under the same terms, the result for `COCc1c(-c2ccc(NC(=O)Nc3cc(C(F)(F)F)ccc3F)c(F)c2)c2c(N)ncnn2c1CN1CCOCC1` reads -54.2% (active); that for `O=C(CNc1nc2ccccc2s1)Nc1ccc(-c2nc3ccccc3s2)cc1`, 107% (inactive).
`N#CC[C@H](C1CCCC1)n1cc(-c2ncnc3[nH]ccc23)cn1`: the growth is 76.6% (inactive).
Still for that read-out and setting: the result for `C=CC(=O)Nc1cc2c(Nc3ccc(F)c(Cl)c3)ncnc2cc1C#CC(C)(C)N1CCN(C)CC1` reads -97.4% (active).
With `CC(=O)C1=C(C)NC(SCc2nnc(-c3ccc(C)cc3)o2)=NC1c1ccc(F)cc1` (centres undefined), the growth was 108% (inactive).
Consider `CNC(=O)c1ccc(Nc2ncc(C(F)(F)F)c(NCc3nccnc3N(C)S(C)(=O)=O)n2)cc1`, for which the growth is 5.63% (active).
Still for that read-out and setting: the result for `C/C=C/C=N/NC(=S)Nc1ccccc1` reads 98.9% (inactive).
On the same count and under the same terms, the result for `COc1cc(N2CCC(N(C)C)CC2)ccc1Nc1ncc(Cl)c(Nc2ccccc2P(C)(C)=O)n1` reads 27.7% (inactive); that for `CN1CCN(CCCOc2cccc3nc(Nc4ccc(Cl)c(C(F)(F)F)c4)ccc23)CC1`, -11% (active); that for `C#Cc1cccc(Nc2ncnc3cc(OC)c(OCCCCCCC(=O)NO)cc23)c1`, -53.6% (active).
Still for that read-out and setting: for `Cc1ccc(-n2nc(C(C)(C)C)cc2NC(=O)NCc2cc(F)ccc2Oc2ccc3c(cnn3CCO)c2)cc1` the value was 26.9% (inactive).
For `Cn1ccnc1C(=O)/C=C/c1ccc(CC(=O)Nc2ccc(Br)cc2)cc1`, the growth was 19.4% (inactive).
Regarding `Cc1[nH]n(C(N)=S)c(=O)c1N=Nc1ccc(S(=O)(=O)Nc2ccncn2)cc1`, the growth was 125% (inactive).
On the same count and under the same terms, for `Cc1[nH]c(/C=C2\C(=O)Nc3ccc(F)cc32)c(C)c1C(=O)NC[C@H](O)CN1CCOCC1` the value was 64% (inactive).
The same measure, in the same setting: the result for `Cn1ncc(Cl)c1-c1cc(C(=O)N[C@H](CN)Cc2cccc(F)c2)sc1Cl` reads -12.5% (active); that for `Cn1cc(-c2ncnc3ccc(-c4cnc(Cl)c(NS(C)(=O)=O)c4)cc23)c2ccccc21`, -9.66% (active); that for `O=[N+]([O-])c1cc(Br)cc2c1[nH]c1ccc(Br)cc12`, 49.9% (inactive).
On the same count and under the same terms, for `COc1ccc2c(OCc3nnc4ccc(-c5ccccc5)nn34)ccnc2c1` the value was 63.4% [2.5 µM] (inactive).
For `CC(=O)O[C@]1(C)C[C@H](O)[C@]2(O)C=CO[C@H](O[C@@H]3O[C@H](CO)[C@@H](O)[C@H](O)[C@H]3O)[C@@H]21`, the growth is 90.9% (inactive).
On the same count and under the same terms, for `COc1cc2cc(NCc3ccc(F)cc3)nc(C)c2cc1OC` the value was 40.7% (inactive); for `O=C(Nc1nc2cccc(-c3ccc(CN4CCS(=O)(=O)CC4)cc3)n2n1)C1CC1`, 88.8% (inactive); for `N#Cc1c(-c2ccc(Cl)cc2)csc1NC(=O)Nc1cccc(C(F)(F)F)c1`, 3.47% (active).
For `O=C(c1ccc(/C=C/c2n[nH]c3ccccc23)cc1)N1CCNCC1`, the growth was 51.4% (inactive).
As to `Cc1cnc(Nc2ccc(OCCN3CCCC3)cc2)nc1Nc1cccc(S(=O)(=O)NC(C)(C)C)c1`, the growth was 15.5% (inactive).
On the same count and under the same terms, for `CO[C@H]1C[C@@H]2CC[C@@H](C)[C@@](O)(O2)C(=O)C(=O)N2CCCC[C@H]2C(=O)O[C@H]([C@H](C)C[C@@H]2CC[C@@H](OCCO)[C@H](OC)C2)CC(=O)[C@H](C)/C=C(\C)[C@@H](O)[C@H](OC)C(=O)[C@H](C)C[C@H](C)\C=C/C=C/C=C/1C` the value was 26.3% (inactive).
On to `COc1cc(F)c(F)c(Nc2ccc(I)cc2F)c1NS(=O)(=O)C1(C[C@H](O)CO)CC1`, for which the growth was 59.9% (inactive).
On the same count and under the same terms, the result for `Nc1ccc(S(=O)(=O)O)c2cc(S(=O)(=O)O)cc(O)c12` reads 110% (inactive).
Consider `COc1cc2ncnc(Nc3ccc(F)c(Cl)c3)c2cc1NC(=O)/C=C/CN1CCCCC1`, for which the growth is -55% (active).
Still for that read-out and setting: for `COc1ccc(C(=O)N2c3ccccc3Sc3ccccc32)c(F)c1` the value was 8.85% (active); for `O=S1(=O)OC(c2ccc(O)c(Cl)c2)(c2ccc(O)c(Cl)c2)c2ccccc21`, 103% (inactive).
As for `C[C@H](NC(=O)c1c(N)nn2cccnc12)c1cc2cccc(C#Cc3cnn(C)c3)c2c(=O)n1-c1ccccc1`, the growth was 11.6% (inactive).
On the same count and under the same terms, the result for `Cc1cc(O)cc(-c2c(-c3ccnc(-c4cccnc4)c3)cnn2C)c1` reads 59.2% (inactive); that for `CN1CCN(CCOc2cc(OC3CCOCC3)c3c(Nc4c(Cl)ccc5c4OCO5)ncnc3c2)CC1`, 77.8% (inactive).
